Data on five compounds can be found in PubChem BioAssay.

A short description of assay [1]: compounds binding Alexa647 anti-His antibody – biochemical, small-molecule microarray, 635 nm fluorescence, artefact control for SMM control protein annotation, primary screen (AID 1128).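 Further: score merges feature fluorescence with signal-to-noise for each printed compound spot.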 The note with it: higher = more signal.
Assay [2] relates to Human papillomavirus type 1a E7 protein (residues 1-88). Put plainly: HPV1a E7 small-molecule binders, primary screen, biochemical, small-molecule microarray, residues 1-88, 635 nm (AID 1129). The note with it: small-molecule microarray binding, fluorescence 635 nm; higher = more signal.
The target in assay [3] is Focal adhesion kinase 1 (Homo sapiens) (UniProt Q05397). Put plainly: PTK2 protein binding on printed compound slides – biochemical, small-molecule microarray, 635/667 nm fluorescence, BSA, DTT, primary screen (AID 1130).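 Further: composite of spot emission at 667 nm and signal to noise over triplicate slides.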 Conditions: 635 nm fluorescence, higher = more signal.
Assay [4] deals with Fibrinogen (Alexa647-labelled). Put plainly: Alexa647-fibrinogen binding to printed small molecules – biochemical, small-molecule microarray, 635/667 nm fluorescence, artefact control for SMM control-protein annotation, profiling panel (AID 1131).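 Further: z-score merges 667 nm fluorescence with per-spot signal-to-noise over triplicate slides.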 The note with it: fibrinogen-A647 binding fluorescence, higher = more signal.
Assay [5] addresses Follistatin (Homo sapiens) (UniProt P19883). Put plainly: FST protein binding to printed compounds – biochemical, small-molecule microarray, 635/667 nm fluorescence, primary screen (AID 1132). The note with it: 635 nm fluorescence, higher = more signal.
Assay [6] concerns the target Fibroblast growth factor 2 (Homo sapiens) (UniProt P09038). Put plainly: basic fibroblast growth factor binding to printed compounds – biochemical, small-molecule microarray, 635/667 nm fluorescence, primary screen (AID 1133). Conditions: FGF2, fluorescence 635/667, higher = more signal.
A short description of assay [7]: JC-1 mitochondrial potential readout, lung cancer cells – cell-based, A549, JC-1 fluorescence, basal, 24 h, 100 nL, profiling panel (AID 1138).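 Further: A549 lung adenocarcinoma cells under basal conditions with no added stimulus; test concentration not given here.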 Conditions: higher = more signal.
Assay [8] has as its system Lefty1. Description: Lefty1 protein binding to printed compounds – biochemical, small-molecule microarray, 635/667 nm fluorescence, primary screen (AID 1139). The note with it: fluorescence 635/667, higher = more signal.
Assay [9] deals with wheat germ agglutinin (Triticum aestivum), Alexa647-labelled. Description: Alexa647-WGA lectin binding to printed small molecules – biochemical, small-molecule microarray, 635/667 nm fluorescence, artefact control for SMM control-protein annotation, profiling panel (AID 1140).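 Further: score merges 667 nm feature emission with signal to noise over triplicate slides.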 Conditions: WGA-A647 binding, 635 nm fluorescence, higher = more signal.
Assay [10] has as its target Luciferin 4-monooxygenase (Photinus pyralis) (UniProt P08659). Put plainly: inhibition of purified Photinus pyralis luciferase – biochemical, luminescence, purified enzyme, 2006 set, primary screen (AID 1141).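 Further: cell-free assay with purified firefly luciferase at 100 ng per well in PBS; test concentration not given here.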 Conditions: purified firefly luciferase, SteadyGlo luminescence, 30 min; higher = more signal, called active from +8 up or from −8 down.
Assay [11] relates to Wnt5a (protein binding on small-molecule microarray). Description: small molecules binding Wnt5a protein – biophysical, small-molecule microarray, 635/667 nm fluorescence, primary screen (AID 1142).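 Further: fluorescence read at 667 nm with signal to noise per printed feature.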 The note with it: 635 nm fluorescence, higher = more signal.
Assay [12] is described as follows: ATP-based viability of Huh7 replicon cells – cell-based, CellTiter-Glo luminescence, basal, 48 h, cytotoxicity control for HCV replication inhibitor project, primary screen (AID 1143).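 Further: Huh7 hepatoma cells carrying a hepatitis C replication reporter with no stimulus; test concentration not given here.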 The note with it: higher = more signal, called active from +8 up or from −8 down. (In antiviral work, replicon cells carry a viral genome segment that copies itself.)
The nature of assay [13]: Pseudomonas biofilm growth suppression – PAO1 strain, BacTiter-Glo luminescence, LB-PBS, primary screen (AID 1144). Conditions: P. aeruginosa PAO1 biofilm, 12 h, higher = more signal.
Assay [14] can be described thus: basal CRE-LacZ reporter activity in PC12 – cell-based, unstimulated, primary screen (AID 1145). Conditions: no forskolin, luminescence, 4.5 h, higher = more signal, called active from +8 up or from −8 down.
Assay [15] is described as follows: forskolin-driven CRE-LacZ activity in PC12 – cell-based, CRE-LacZ reporter, forskolin-stimulated, primary screen (AID 1146).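 Further: PC12 cells with 6xCRE LacZ reporter stimulated by forskolin 10 µM; beta-galactosidase reporter signal reflecting CREB driven transcription.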 The note with it: luminescence, 4.5 h, higher = more signal, called active from +8 up or from −8 down.
In assay [16] the target is Streptavidin (Streptomyces avidinii) (UniProt P22629). Put plainly: compounds binding control protein streptavidin – biophysical, small-molecule microarray, 635/667 nm fluorescence, artefact control for SMM compound annotation, primary screen (AID 1147).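 Further: signal reflects streptavidin binding to arrayed compounds as a control protein.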 The note with it: higher = more signal.
The nature of assay [17]: probe aInhba binding on compound microarray – biochemical, small-molecule microarray, 635/667 nm fluorescence, primary screen (AID 1148).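 Further: score merges 667nm spot fluorescence with signal-to-noise for antibody binding to printed compounds.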 Conditions: higher = more signal.
Assay [18] has as its target Torsin-1A (Homo sapiens) (UniProt O14656). Put plainly: TOR1A wild-type binding on microarray – cell lysate, small-molecule microarray, lysate, 635/667 nm, primary screen (AID 1149). Conditions: COS7 hTOR1A-WT lysate, 635 nm fluorescence, higher = more signal.
The target is the same in assay [19]. Description: torsin A mutant lysate binding on microarrays – cell lysate, small-molecule microarray, COS7 lysate, 635/667 nm fluorescence, primary screen (AID 1150).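 Further: score pools 667 nm emission and signal to noise measuring lysate protein binding.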 Conditions: COS7 hTOR1A mutant lysate, 635 nm fluorescence, higher = more signal.
The test system of assay [20] is Sonic hedgehog protein (Shh). Description: Sonic hedgehog microarray binding compounds – biochemical, small-molecule microarray, 635/667 nm fluorescence, primary screen (AID 1151).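 Further: Shh protein binding to compounds spotted on small-molecule microarray slides; score combines spot fluorescence intensity with signal-to-noise across triplicate slides.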 Conditions: 635 nm fluorescence, higher = more signal.

The source made the active and inactive calls. Unless noted, how the calls were made is not given here.

Sequence of Luciferin 4-monooxygenase (Photinus pyralis) (P08659 whole entry, looked up): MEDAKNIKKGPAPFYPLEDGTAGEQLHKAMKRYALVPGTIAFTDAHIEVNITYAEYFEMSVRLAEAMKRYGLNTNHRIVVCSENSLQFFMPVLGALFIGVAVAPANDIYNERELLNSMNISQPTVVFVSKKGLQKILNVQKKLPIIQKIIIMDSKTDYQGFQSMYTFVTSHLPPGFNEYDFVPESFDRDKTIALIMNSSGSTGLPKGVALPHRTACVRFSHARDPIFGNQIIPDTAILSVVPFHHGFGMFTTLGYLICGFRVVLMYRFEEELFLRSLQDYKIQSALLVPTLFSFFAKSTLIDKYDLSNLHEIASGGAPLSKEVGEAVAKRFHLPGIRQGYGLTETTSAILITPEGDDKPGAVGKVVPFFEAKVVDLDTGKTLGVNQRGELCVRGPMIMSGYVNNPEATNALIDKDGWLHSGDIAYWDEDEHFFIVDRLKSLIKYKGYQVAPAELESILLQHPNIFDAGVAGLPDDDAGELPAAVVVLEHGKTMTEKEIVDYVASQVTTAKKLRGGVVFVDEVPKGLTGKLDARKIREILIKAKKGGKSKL
Sequence of Follistatin (Homo sapiens) (P19883 whole entry, looked up): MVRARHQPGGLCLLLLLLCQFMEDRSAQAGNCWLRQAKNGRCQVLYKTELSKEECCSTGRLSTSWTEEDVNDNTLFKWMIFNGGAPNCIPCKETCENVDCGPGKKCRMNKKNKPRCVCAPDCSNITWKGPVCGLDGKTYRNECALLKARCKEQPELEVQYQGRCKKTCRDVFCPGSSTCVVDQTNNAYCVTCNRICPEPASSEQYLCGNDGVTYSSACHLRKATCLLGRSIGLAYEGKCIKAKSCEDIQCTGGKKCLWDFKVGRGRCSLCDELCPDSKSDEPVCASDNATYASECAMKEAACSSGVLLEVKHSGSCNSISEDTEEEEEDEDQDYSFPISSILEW
Sequence of Torsin-1A (Homo sapiens) (O14656 whole entry, looked up): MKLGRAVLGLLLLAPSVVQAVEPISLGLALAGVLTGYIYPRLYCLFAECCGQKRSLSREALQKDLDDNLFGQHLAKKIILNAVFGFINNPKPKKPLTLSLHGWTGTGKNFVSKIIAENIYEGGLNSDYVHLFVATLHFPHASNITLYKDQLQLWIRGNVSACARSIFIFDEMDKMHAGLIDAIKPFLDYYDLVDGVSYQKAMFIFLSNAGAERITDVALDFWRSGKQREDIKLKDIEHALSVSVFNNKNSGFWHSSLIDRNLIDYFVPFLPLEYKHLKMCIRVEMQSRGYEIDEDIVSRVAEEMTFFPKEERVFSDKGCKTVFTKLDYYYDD
Sequence of Focal adhesion kinase 1 (Homo sapiens) (Q05397 whole entry, looked up): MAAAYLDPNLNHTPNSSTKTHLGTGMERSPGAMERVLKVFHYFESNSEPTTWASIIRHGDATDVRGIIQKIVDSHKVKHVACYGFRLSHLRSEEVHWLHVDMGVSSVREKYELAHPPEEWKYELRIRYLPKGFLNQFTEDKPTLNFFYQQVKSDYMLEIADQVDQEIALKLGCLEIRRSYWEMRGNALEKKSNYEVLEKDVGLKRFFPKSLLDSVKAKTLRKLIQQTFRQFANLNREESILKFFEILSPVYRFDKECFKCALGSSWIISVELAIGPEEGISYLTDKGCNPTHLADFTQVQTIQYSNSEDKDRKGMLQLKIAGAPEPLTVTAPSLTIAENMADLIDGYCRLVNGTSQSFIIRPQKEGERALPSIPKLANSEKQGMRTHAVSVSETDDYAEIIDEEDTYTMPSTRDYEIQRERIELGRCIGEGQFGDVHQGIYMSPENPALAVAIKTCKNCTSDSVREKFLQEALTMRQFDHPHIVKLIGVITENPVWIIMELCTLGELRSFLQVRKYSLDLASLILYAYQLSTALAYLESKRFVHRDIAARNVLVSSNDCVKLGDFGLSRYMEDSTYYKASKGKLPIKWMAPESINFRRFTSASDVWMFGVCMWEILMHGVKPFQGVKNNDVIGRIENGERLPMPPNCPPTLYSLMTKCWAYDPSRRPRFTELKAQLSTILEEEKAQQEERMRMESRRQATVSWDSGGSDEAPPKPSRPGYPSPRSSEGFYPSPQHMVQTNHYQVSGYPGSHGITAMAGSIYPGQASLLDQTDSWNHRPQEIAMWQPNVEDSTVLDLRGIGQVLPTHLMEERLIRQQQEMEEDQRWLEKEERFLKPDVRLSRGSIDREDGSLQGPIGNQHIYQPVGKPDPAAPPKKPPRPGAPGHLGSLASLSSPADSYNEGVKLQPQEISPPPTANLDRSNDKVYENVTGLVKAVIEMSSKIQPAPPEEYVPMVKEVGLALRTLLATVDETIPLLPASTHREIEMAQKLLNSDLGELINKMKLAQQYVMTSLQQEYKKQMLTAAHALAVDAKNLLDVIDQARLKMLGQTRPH
Sequence of Fibroblast growth factor 2 (Homo sapiens) (P09038 whole entry, looked up): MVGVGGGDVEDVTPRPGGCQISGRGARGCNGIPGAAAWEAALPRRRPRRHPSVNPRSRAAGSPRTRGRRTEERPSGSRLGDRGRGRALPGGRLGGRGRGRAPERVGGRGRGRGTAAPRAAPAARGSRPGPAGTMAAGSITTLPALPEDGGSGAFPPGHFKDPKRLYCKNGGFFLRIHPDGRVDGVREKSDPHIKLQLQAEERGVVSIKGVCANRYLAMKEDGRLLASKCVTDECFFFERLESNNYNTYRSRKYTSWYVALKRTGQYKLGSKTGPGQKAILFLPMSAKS
Sequence of Streptavidin (Streptomyces avidinii) (P22629 whole entry, looked up): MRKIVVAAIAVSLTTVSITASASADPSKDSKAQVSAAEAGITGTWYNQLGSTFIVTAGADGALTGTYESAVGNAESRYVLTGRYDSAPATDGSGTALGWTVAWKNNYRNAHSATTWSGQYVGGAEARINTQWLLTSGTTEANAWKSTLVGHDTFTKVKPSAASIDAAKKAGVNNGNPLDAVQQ

`O=C1C[C@@](C(=O)NCc2ccccc2)(c2ccc([N+](=O)[O-])cc2)[C@@H](c2ccc(CO)cc2I)N1CC12CC3CC(CC(C3)C1)C2`: the composite z-score in assay [1] is 0.579; in assay [2] it was 0.976; in assay [3], 0.121; in assay [4], 0.846; in assay [5] it was 1.41; in assay [6], 1.54. Also, the composite z-score in assay [8] is 1.52; in assay [9] it was 1.07; in assay [11], 0.77; in [16], 0.0117; in assay [17] it was -0.246; in assay [18], 0.585. Moreover, the results for the composite z-score in assay [19] and in [20] were 0.825 and 2.06, respectively. Besides, the z-score was -1.36 in assay [7]; 1.34 (inactive) in assay [10]; -5.74 (inactive) in assay [12]; -1.67 (inactive) in [13]; -0.709 (inactive) in assay [14]; -0.038 (inactive) in assay [15].
Turning to `O=C1O[C@H](c2ccccc2)[C@H](c2ccccc2)N2[C@H]1[C@@H](C(=O)N1CCCCCCC1)[C@]1(C(=O)Nc3ccc(C#CC4(O)CCCCCC4)cc31)[C@H]2c1ccc(O)cc1`, the composite z-score was determined as 0.821 in assay [1]; 1.22 in assay [2]; 1.75 in assay [3]; 0.545 in assay [4]; 1.4 in assay [5]; 1.37 in assay [6]. Besides, the composite z-score came out at 1.27 in assay [8]; 0.757 in assay [9]; 1.19 in [11]; 2.76 in assay [16]; 1.77 in [17]; 1.13 in assay [18]. Besides, the results for the composite z-score in assay [19] and in assay [20] were 1.49 and 1.45, respectively. The z-score was 0.706 in assay [7]; -0.0026 (inactive) in [10]; -3.1 (inactive) in assay [12]; -0.555 (inactive) in assay [13]; -0.168 (inactive) in [14]; -0.219 (inactive) in assay [15].
For `C=CCC(OC(C)=O)[C@@H]1[C@@H](N(Cc2ccc(-c3cccc(C(F)(F)F)c3)o2)C(=O)Cc2ccc(OC)cc2)c2cc(OCCCO)ccc2N1C(=O)Cc1ccc2ccccc2c1` (stereo not given in full), the composite z-score in assay [1] was 0.083; in [2] it was -1.39; in assay [3], -0.368; in assay [4], 0.226; in assay [5] it was 0.131; in assay [6], -0.501. Moreover, the composite z-score is -0.27 in assay [8]; -0.0571 in assay [9]; -0.19 in [11]; -0.679 in assay [16]; -0.238 in assay [17]; -1.96 in assay [18]. The values for the composite z-score in assay [19] and in [20] were -1.85 and 0.0678, respectively. Besides, the z-score in assay [7] is -0.451; in assay [10], 0.149 (inactive); in [12] it was -1.58 (inactive); in [13], -0.787 (inactive); in assay [14] it was 0.134 (inactive); in assay [15], 0.376 (inactive).
As for `COc1cc(C(O)C2C=CC3C(=O)N(Cc4ccccc4)C(=O)C3N2n2cnnc2)cc(OC)c1OC` (stereo not given), the composite z-score was 0.941 in assay [1]; 0.869 in assay [2]; 0.498 in [3]; 0.912 in [4]; 0.448 in assay [5]; 0.405 in assay [6]. The composite z-score in assay [8] is -0.493; in [9], 1.15; in [11], 0.388; in assay [16], 0.267; in [17], 0.255; in [18] it was 0.683. The values for the composite z-score in assay [19] and in assay [20] were 0.671 and 0.131, respectively. Moreover, the z-score was -0.417 in assay [7]; -2.17 (inactive) in [10]; -0.429 (inactive) in [12]; -1.77 (inactive) in assay [13]; 0.636 (inactive) in assay [14]; -0.634 (inactive) in assay [15].
With `CC(C)C[C@@H]1NC(=O)[C@@]23C(=O)N[C@@H](Cc4ccccc4)C2[C@H](C)[C@@]2(C)O[C@H]2C3/C=C/C/C=C\CNC(=O)[C@@H](C)NC1=O` (stereo not given in full), the composite z-score in [1] is -0.471; in assay [2] it was -0.522; in [3], -0.647; in [4], -0.67; in assay [5], 0.418; in [6] it was 0.901. The composite z-score in assay [8] is 0.709; in [9] it was 0.808; in assay [11], -0.336; in [16], -0.823; in [17], -0.348; in assay [18], 0.056. Besides, the values for the composite z-score in assay [19] and in [20] were -0.196 and 1.29, respectively. In addition, the z-score in [7] was 0.0204; in assay [10] it was 0.757 (inactive); in [12] it was -0.611 (inactive); in assay [13] it was -0.944 (inactive); in assay [14] it was 0.662 (inactive); in [15] it was -0.268 (inactive).
